assay: FRG1 expression reporter modulators in myotubes – cell-based, C2C12 myotubes, firefly/Renilla luciferase, luminescence, FRG1 inhibition for FSHD, primary screen (AID 1084); settings: FRG1 promoter luciferase, higher = more signal, called active from +8 up or from −8 down

z-score, inactive:
COCCCNC(=O)[C@@]1(Cc2ccccc2)COC(c2ccc(OCCCO)cc2)=N1 -1.02
COC(=O)[C@]1(Cc2ccccc2CN=[N+]=[N-])N=C(c2ccc(OCCCO)cc2)O[C@@H]1c1ccccc1CN=[N+]=[N-] -0.904
O=C1NC(=O)C2C1C=CC(C(O)c1ccc(-c3ccccc3)s1)N2Nc1ccccn1 (stereo not given) 0.703
C=C(C(=O)CC[C@H](OC(=O)c1cccnc1)c1ccc(OCCO)cc1)C(C)C 1.14
Cc1ccc(N2C(=O)c3ccccc3[C@](C)(C(=O)NC(C)C)[C@@H]2c2ccc(CO)cc2)nc1 -0.0923
CCCCC=C[C@@H](NC(=O)CCc1ccccc1)c1ccccc1 -1.42
C=CCC(OC(C)=O)[C@@H]1[C@@H](N(Cc2cccc3ccccc23)C(=O)c2ccc(C)cc2)c2cc(OCCCO)ccc2N1C(=O)c1ccc2ccccc2c1 (stereo not given in full) -1.8
C[C@]12C(=O)N(CCCCCO)[C@@H]3C(=O)N(c4ccc(Cl)cc4)CC=CC31O[C@@H]1/C=C\CCCOC(=O)C12 (stereo not given in full) 0.803
O=C1c2ccccc2[C@](Cc2ccccc2I)(C(=O)NCC(F)(F)F)[C@H](c2ccc(CO)cc2)N1Cc1ccccc1 -0.508
O=C(O)[C@@]1(Cc2ccccc2)COC(c2ccc(OCCCO)cc2)=N1 0.809
COCCCNC(=O)[C@]1(Cc2ccccc2)N=C(c2ccc(OCCCO)cc2)O[C@@H]1c1ccccc1N=[N+]=[N-] -0.309
COCCOC(=O)N1C(=O)[C@@]2(c3cc(C#Cc4ccc(OC)cc4)ccc31)[C@H](C(=O)N1CCc3cc(OC)c(OC)cc3C1)[C@H]1C(=O)O[C@H](c3ccccc3)[C@H](c3ccccc3)N1[C@@H]2c1ccc(OCCO)cc1 1.36
CC(C)NC(=O)[C@@]1(Cc2ccccc2I)c2ccccc2C(=O)N(Cc2ccccc2C(F)(F)F)[C@H]1c1ccc(CO)cc1 -2.61
COC(=O)[C@@]1(Cc2ccc(OC)cc2)[C@H]2c3cc(C(=O)N(C)C)n(Cc4cc(F)c(F)c(F)c4)c3C[C@H]2CN1C(=O)c1ccccc1 2.19
O=C1N(CCS(=O)(=O)c2ccccc2)Cc2ccccc2C[C@@]12COC(c1ccc(OCCCO)cc1)=N2 0.0674
Cc1ccc(S[C@]2(C(=O)O)CC(=O)N(Cc3ccccc3C(F)(F)F)[C@@H]2c2ccc(CO)cc2)cc1 -0.383
O=C1N(CCS(=O)(=O)c2ccccc2)c2ccccc2[C@H]2OC(c3ccc(OCCCO)cc3)=N[C@@]12CCS(=O)(=O)c1ccccc1 -0.938
CC(C)C(CO)N1C(=O)[C@@H]2[C@H]3C(=O)OCC=C[C@H]3OC23C=CCN(CCN2CCOCC2)C(=O)[C@@H]13 (stereo not given in full) -0.0357
CC(C)(C)OC(=O)CC[C@@]1(C(=O)N2CCCCC2)N=C(c2ccc(OCCCO)cc2)O[C@@H]1c1ccccc1N=[N+]=[N-] -1.88
CCCCCCC#C[Si](O[C@H](c1ccccc1)c1cn(Cc2cccc(Cl)c2)nn1)(C(C)C)C(C)C -0.891
C=CCOC(=O)[C@@H]1[C@H]2C(=O)O[C@H](c3ccccc3)[C@H](c3ccccc3)N2[C@H](c2ccc(OCCOC(=O)[C@@H]3C[C@@H]4C(=O)N5CCC[C@H]5C(=O)N4[C@@H]3c3cccc(OCCO)c3)cc2)[C@@]12C(=O)Nc1ccc(I)cc12 0.184
C=CCC(OC(C)=O)[C@@H]1[C@@H](N(Cc2cccc3ccccc23)C(=O)Cc2ccc(F)cc2)c2cc(OCCCO)ccc2N1C(=O)Cc1ccc(OC)cc1 (stereo not given in full) -1.05
CO[C@H]1O[C@H](CO)[C@@H](OC(=O)Nc2ccc(C(F)(F)F)cc2)[C@H](OC(=O)Nc2ccccc2)[C@H]1OC(=O)Nc1ccccc1 2.74
C=C(COC)C(=O)CC[C@H](OC(=O)c1ccccc1-c1ccccc1C(=O)O)c1ccc(CO)o1 -0.362
CC(C)CNC(=O)[C@@]1(C)c2ccccc2C(=O)N(Cc2ccccc2)[C@H]1c1ccc(CO)cc1 -1.26
CCC[C@@H]1C[C@@]1(CCC)[C@@H](NC(=O)c1ccco1)c1ccc(Cl)cc1 -0.632
[N-]=[N+]=NCc1ccccc1[C@H]1OC(c2ccc(OCCCO)cc2)=N[C@@]1(Cc1ccccc1)C(N)=O 2.79
COc1ccc([Si](C)(C)[C@H]2[C@H](CCO)O[C@@]3(C(=O)N(Cc4cccc(N5CCOC5=O)c4)c4ccccc43)[C@@H]2C)cc1 -2.15
C[N+](C)(C)CCCC[C@@H]1NC(=O)[C@@H]2C[C@H](C(=O)NCCCCCNC(=O)CS)[C@H](c3cccc(OCCO)c3)N2C1=O -0.669
COCCOC(=O)N1C(=O)[C@@]2(c3cc(C#CC4(O)CCCCCC4)ccc31)[C@H](C(=O)NC[C@H](O)c1ccccc1)[C@H]1C(=O)O[C@H](c3ccccc3)[C@H](c3ccccc3)N1[C@@H]2c1ccc(OCCO)cc1 0.78
COc1cccc(C)c1NC(=O)O[C@H]1[C@H](OC(=O)Nc2ccccc2)[C@H](OC(=O)Nc2ccccc2)[C@@H](OC)O[C@@H]1CO 1.59
COC(=O)[C@@]1(Cc2ccccc2)[C@H]2c3cc(C(=O)N4CCCC4)n(Cc4ccccc4)c3C[C@H]2CN1C(=O)c1ccccc1 -1.15
COc1cc2c(cc1OC)CN(C(=O)[C@@H]1[C@H]3C(=O)O[C@H](c4ccccc4)[C@H](c4ccccc4)N3[C@H](c3ccc(OCCO)cc3)[C@@]13C(=O)Nc1ccc(C#CCCO)cc13)CC2 0.838
COc1ccc([Si](C)(C)[C@@H]2[C@@H](CC(=O)N(CCO)Cc3ccccc3)O[C@]3(C(=O)N(C)c4c(Br)cc(C)cc43)[C@H]2C)cc1 -3.19
COC(=O)[C@@]1(Cc2ccccc2)[C@H]2c3cc(C(=O)N4CCCC4)n(Cc4ccc(OC(F)(F)F)cc4)c3C[C@H]2CN1C(=O)c1ccccc1 0.705

— PubChem BioAssay
